# Laboratory results from PubChem BioAssay (NCATS).
# Records with an inconclusive call do not appear. Entries that show only a call come without a potency. Active and inactive are the calls of the source. Calls come from the whole dose curve; as a rule, active = well fitted curve in the direction sought with a large enough effect; inconclusive = small, poorly fitted or top-dose-only effect, or another doubt; inactive = no such curve, though single readings can be large; an effect the other way counts as inactive or inconclusive.
# Experiments:
# [1] = Tertiary RLuc qRT-PCR qHTS assay for Zika virus inhibitors (AID 1347169); settings: infected Vero cells, reporter luminescence, 48-72 h; series mostly up to 26.6 µM; note: nearly all actives have a fitted effect of over 55% in size; note: potency is the fitted concentration of half-maximal effect
# In short: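 Vero cells (1,000/well) infected with recombinant ZIKV-RLuc (Cambodian) at MOI 1-2 after compound addition, 48-72 hrs at 37 degrees C. Live-cell Renilla luciferase substrate added; luminescence read after 1-1.5 hrs.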
# [2] = HepG2 cells viability qHTS for Zika virus inhibitors (AID 1347168); settings: Zika counter-screen; series mostly up to 45.9 µM
# In short: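 Luminescent ATP readout (CellTiter Glo) after 30 min at 37 degrees C gives viability; cells in DMEM + 4% FBS were treated 24 to 48 hours with compound, following overnight attachment.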
# [3] = OV-KATE Cancer Cell Toxicity qHTS against the NCATS CANVASS Library (AID 1347345); settings: OV-KATE cells viability, CellTiter-Glo luminescence, 72 h; note: potency is the fitted concentration of half-maximal effect
# In short: (§1)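 1000 cells/well seeded and rested 4 h at 37 °C before pin transfer of compounds in an 11-pnt series. Exposure 72 h at 37 °C/5% CO2; viability by CellTiter-Glo luminescence after 15 min at room temperature.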
# [4] = HPAF-II Cancer Cell Toxicity qHTS against the NCATS CANVASS Library (AID 1347346); settings: HPAF-II viability, CellTiter-Glo ATP luminescence, 72 h; note: potency is the fitted concentration of half-maximal effect; nearly all actives have a fitted effect of over 55% in size
# In short: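 First, HPAF-II cells are plated (1000 cells/well) and held 4 h at 37 degrees C. Next, compounds are pin-transferred as an 11-point series. After 72 h, CellTiter-Glo is added and luminescence measured.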
# [5] = UWB1.289 Cancer Cell Toxicity qHTS against the NCATS CANVASS Library (AID 1347347); settings: UWB1.289 viability, CellTiter-Glo luminescence, 72 h; note: potency is the fitted concentration of half-maximal effect; nearly all actives have a fitted effect of over 60% in size
# In short: as §1
# [6] = OV-SAHO Cancer Cell Toxicity qHTS against the NCATS CANVASS Library (AID 1347348); settings: OV-SAHO viability, CellTiter-Glo luminescence, 72 h; note: potency is the fitted concentration of half-maximal effect; nearly all actives have a fitted effect of over 55% in size
# In short: as §1
# [7] = Panc-1005 Cancer Cell Toxicity qHTS against the NCATS CANVASS Library (AID 1347349); settings: Panc-1005 viability, CellTiter-Glo luminescence, 72 h; note: potency is the fitted concentration of half-maximal effect; nearly all actives have a fitted effect of over 60% in size
# In short: as §1
# [8] = U-118MG Cancer Cell Toxicity qHTS against the NCATS CANVASS Library (AID 1347351); settings: U-118MG viability, CellTiter-Glo luminescence, 72 h; note: potency is the fitted concentration of half-maximal effect
# In short: as §1
# [9] = COV-362 Cancer Cell Toxicity qHTS against the NCATS CANVASS Library (AID 1347352); settings: COV-362 viability, CellTiter-Glo luminescence, 72 h; note: potency is the fitted concentration of half-maximal effect
# In short: (§2)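 First, 1000 cells go into each well and rest for 4 hours. Next, an 11-point dilution range is pinned in. Plates then incubate 72 hours before CellTiter-Glo addition and luminescence reading.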
# [10] = A2780 Cisplatin Sensitive Ovarian Cancer Cell Toxicity qHTS against the NCATS CANVASS Library (AID 1347353); settings: A2780 ovarian cancer viability, ATPLite luminescence, 72 h; note: potency is the fitted concentration of half-maximal effect; nearly all actives have a fitted effect of over 60% in size
# In short: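 Cells are plated at 750 per well and rest for 4 hours. Compounds are added across eleven concentrations, and incubated 72 hours before ATP is quantified by luminescence.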
# [11] = HEK-293 Cancer Cell Toxicity qHTS against the NCATS CANVASS Library (AID 1347355); settings: HEK-293 viability, CellTiter-Glo luminescence, 72 h; note: potency is the fitted concentration of half-maximal effect; nearly all actives have a fitted effect of over 65% in size
# In short: as §2
# [12] = HPAF-II 24hr Apoptosis Induction qHTS against the NCATS CANVASS Library (AID 1347356); settings: HPAF-II caspase-3/7 Caspase-Glo luminescence; series mostly up to 46.1 µM
# In short: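 Cells seeded at 500 per well, then compounds pin-transferred in an 11-point concentration series. After 24 hours at 37 degrees C, Caspase-Glo 3/7 was added and luminescence measured following 15 min at room temperature.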
# [13] = HEK293 18hr Apoptosis Induction qHTS against the NCATS CANVASS Library (AID 1347357); settings: HEK293 caspase-3/7 Caspase-Glo luminescence; series mostly up to 46.1 µM
# In short: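 HEK293 cells (500/well, DMEM + 10% FBS) treated with an 11-point series for 18 h at 37 degrees C. Caspase-3/7 activity read by Caspase-Glo luminescence after 15 min at room temperature.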
# [14] = HPAF-II 12hr Apoptosis Induction qHTS against the NCATS CANVASS Library (AID 1347358); settings: HPAF-II caspase-3/7 Caspase-Glo luminescence; series mostly up to 46.1 µM
# In short: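 Cells plated at 500 per well are dosed with compound and incubated 12 hours at 37 degrees C. Caspase-Glo 3/7 reagent is added and, after 15 min at room temperature, luminescence proportional to caspase activity is measured.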
# [15] = HEK293 24hr Apoptosis Induction qHTS against the NCATS CANVASS Library (AID 1347359); settings: HEK293 caspase-3/7 activation, Caspase-Glo luminescence; series mostly up to 46.1 µM
# In short: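 Caspase-3/7 activation measured as luminescence from the DEVD-based Caspase-Glo reagent, 15 min at room temperature, following 24-hour compound treatment of HEK293 cells.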
# [16] = HPAF-II 18hr Apoptosis Induction qHTS against the NCATS CANVASS Library (AID 1347360); settings: HPAF-II caspase-3/7 luminescence; series mostly up to 46.1 µM
# In short: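 HPAF-II cells at 500/well were exposed for 18 h at 37 C to an 11-point compound series. Caspase-3/7 activity was read by Caspase-Glo luminescence after 15 min at RT.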
# [17] = HEK293 12hr Apoptosis Induction qHTS against the NCATS CANVASS Library (AID 1347361); settings: HEK293 caspase-3/7 Caspase-Glo luminescence; series mostly up to 46.1 µM
# In short: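 HEK293 cells (500/well) were exposed to an 11-point qHTS concentration series for 12 hours at 37 degrees C. Caspase-3/7 activity was then read by DEVD-substrate luciferase luminescence after 15 min at room temperature.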
# [18] = system: NAD(P)H diaphorase (Clostridium kluyveri); assay: Diaphorse counterscreen qHTS: Assay Interference Panel against the NCATS CANVASS Library (AID 1347362); settings: Diaphorase enzyme, resazurin to resorufin fluorescence; series mostly up to 57.5 µM
# In short: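 Counterscreen for coupling-enzyme interference: resorufin fluorescence from resazurin/NADH turnover, read after 5 min at room temperature. Compounds were tested over an 11-point series after 15 min dark preincubation with diaphorase in PBS-Tween.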
# [19] = molecular target: Luciferin 4-monooxygenase (Photinus pyralis) (UniProt P08659); assay: Firefly luciferase counterscreen qHTS: Assay Interference Panel against the NCATS CANVASS Library (AID 1347363); settings: purified firefly luciferase, luminescence inhibition, 5 min; series mostly up to 57.5 µM
# In short: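 Luminescence inhibition readout: compounds (11-point qHTS) sat 15 min at room temperature with substrate mix (0.013 mM luciferin and ATP), then firefly luciferase was added and signal read 5 min later.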
# [20] = KB-8-5-11 Cancer Cell Toxicity qHTS against the NCATS CANVASS Library (AID 1347364); settings: KB-8-5-11 MDR cells viability, CellTiter-Glo, 72 h; note: potency is the fitted concentration of half-maximal effect; nearly all actives have a fitted effect of over 75% in size
# In short: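 Terse: KB-8-5-11, 500 cells/well, 72 hr, 37C/5% CO2, 11-pt titration, CellTiter-Glo readout; confirmatory runs ± 1uM tariquidar in medium.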
# Luciferin 4-monooxygenase (Photinus pyralis), sequence (P08659 whole entry, looked up): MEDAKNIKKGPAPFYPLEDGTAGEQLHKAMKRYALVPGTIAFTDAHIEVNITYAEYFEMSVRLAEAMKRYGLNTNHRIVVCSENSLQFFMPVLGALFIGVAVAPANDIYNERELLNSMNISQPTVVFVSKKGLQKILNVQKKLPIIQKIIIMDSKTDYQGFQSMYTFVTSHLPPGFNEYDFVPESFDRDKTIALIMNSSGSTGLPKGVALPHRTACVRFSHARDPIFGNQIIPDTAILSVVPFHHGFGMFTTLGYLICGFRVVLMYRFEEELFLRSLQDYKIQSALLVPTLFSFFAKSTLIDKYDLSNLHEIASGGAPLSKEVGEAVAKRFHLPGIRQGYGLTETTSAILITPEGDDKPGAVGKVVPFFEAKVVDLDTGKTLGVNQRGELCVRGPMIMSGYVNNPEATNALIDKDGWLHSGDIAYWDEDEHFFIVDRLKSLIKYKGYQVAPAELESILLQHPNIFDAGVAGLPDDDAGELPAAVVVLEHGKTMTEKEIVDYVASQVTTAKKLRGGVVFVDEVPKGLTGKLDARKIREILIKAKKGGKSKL
structure (smiles),measurement,setting,value
CC(C)(C)Nc1nc2cc(Cl)c(Cl)cc2nc1S(C)(=O)=O,Potency,[1],10.4 µM (active)
O=C(O)/C=C/c1ccc(-c2ccc(O)c(C34CC5CC(CC(C5)C3)C4)c2)cc1,outcome,[2],inactive
same,Potency,[1],0.415 µM (active)
CC(C)CC(=O)OC1OC=C(CO[C@@H]2O[C@H](CO)[C@@H](O)[C@H](O)[C@H]2O)C2CC(O)C(O)(CO)C12 (some centres undefined),Potency,[1],inactive
Cc1cc(=O)oc2c(C=O)c(O)ccc12,Potency,[1],inactive
O=C1OCc2cc3cccc(O[C@@H]4O[C@H](CO)[C@@H](O)[C@H](O)[C@H]4O)c3c(O)c21,Potency,[1],inactive
COc1cc(Nc2nc3ccccc3nc2NS(=O)(=O)c2ccc(NC(=O)c3ccc(OC)c(C)c3)cc2)cc(OC)c1,outcome,[2],inactive
CC1(C)CC[C@]2(C(=O)O)CC[C@]3(C)C(=CCC4[C@@]5(C)C[C@@H](O)[C@H](O)C(C)(C)C5CC[C@]43C)C2C1 (some centres undefined),outcome,[2],inactive
same,Potency,[1],9.06 µM (active)
CC1(C)CCC(C)(C)c2cc(C3(c4ccc(C(=O)O)cc4)OCCO3)ccc21,outcome,[2],inactive
Nc1ncnc2c([C@@H]3N[C@H](CO)[C@@H](O)[C@H]3O)c[nH]c12,outcome,[2],inactive
C=C1C(=O)O[C@H]2C1[C@H](OC(=O)/C(=C/CO)COC(=O)/C(C)=C/CO)CC(=C)[C@@H]1CC(=O)[C@@H](C)[C@@H]12 (some centres undefined),Potency,[1],inactive
CC1(C)CC2=C3C=CC4C5(C)CCC(O)C(C)(C)C5CCC4(C)C3(C)CCC2(C)C(O)C1 (centres undefined),outcome,[2],inactive
C=CC/C=C\C/C=C\CCCCCCCc1cccc(O)c1C(=O)O,outcome,[2],inactive
same,Potency,[1],inactive
COc1ccc(Cl)c(Nc2nc3ccccc3nc2NS(=O)(=O)c2cccc(NC(=O)C(C)(C)N)c2)c1,outcome,[2],inactive
same,Potency,[1],14.7 µM (active)
OC/C=C/C=C/[C@H]1Cc2cc(O)cc(O)c2O1,Potency,[1],inactive
O=C(N/N=C/c1ccc(O)c(O)c1)c1cc2ccccc2cc1O,outcome,[2],inactive
same,Potency,[1],6.18 µM (active)
CCc1c(-c2ccccc2)c(-c2ccccc2)nn1-c1ccccc1-c1cccc(OCC(=O)O)c1,outcome,[2],inactive
O=S(=O)(c1ccccc1)c1cnc2c(N3CCNCC3)cccc2c1,Potency,[1],inactive
O=[N+]([O-])c1cccc2[nH]c(CNc3nc(N4CCOCC4)nc4c3ncn4-c3ccsc3)nc12,Potency,[1],0.117 µM (active)
C=C[C@H]1[C@H](O[C@@H]2O[C@H](CO)[C@@H](O)[C@H](O)[C@H]2O)OC=C(C(=O)OC)[C@H]1CCOC(=O)c1cc(O)c(O)c(O)c1,outcome,[2],inactive
same,Potency,[1],inactive
C=C1C(=O)O[C@H]2[C@H]1CC/C(C)=C/CC[C@@]1(C)O[C@@H]21,Potency,[3],6.66 µM (active)
same,Potency,[4],21.1 µM (active)
same,Potency,[5],11.8 µM (active)
same,Potency,[6],7.47 µM (active)
same,Potency,[7],6.68 µM (active)
same,Potency,[8],6.68 µM (active)
same,Potency,[9],18.8 µM (active)
same,Potency,[10],2.96 µM (active)
same,Potency,[11],7.43 µM (active)
same,outcome,[12],inactive
same,outcome,[13],inactive
same,outcome,[14],inactive
same,outcome,[15],inactive
same,outcome,[16],inactive
same,outcome,[17],inactive
same,outcome,[18],inactive
same,outcome,[19],inactive
same,Potency,[20],16.6 µM (active)
COc1ccc(C(=O)n2c(C)c(Cc3cccc(O[C@@H](C)C(=O)O)c3)c3cc(OC(F)(F)F)ccc32)cc1,outcome,[2],inactive
CC(C)c1cccc2c(-c3ccccc3)cc(-c3ccc(-c4ccc(C(=O)O)cc4)[nH]3)nc12,outcome,[2],inactive
CC1=C(C(=O)OCc2ccccc2)C(c2ccc(-c3ccccc3)cc2)NC(=O)N1CCCCCC(=O)O (centres undefined),outcome,[2],inactive
same,Potency,[1],23.4 µM (active)
O=C(O)Cc1ccc2oc(-c3ccc(NC(=O)/C=C/c4ccc(Br)cc4)c(F)c3)nc2c1,outcome,[2],inactive
same,Potency,[1],inactive
N#CC(c1ccnc(OCc2ccc(CN3CCOCC3)cc2)n1)c1nc2ccccc2s1 (centres undefined),outcome,[2],inactive
O=C(Nc1ccc(S(=O)(=O)Nc2nccs2)cc1)C(c1ccccc1)c1ccccc1,outcome,[2],inactive
same,Potency,[1],20.8 µM (active)
CCCCCCOc1cc2c(cc1N(C)c1ncc(C(=O)O)cn1)C(C)(C)CCC2(C)C,outcome,[2],inactive
same,Potency,[1],20.8 µM (active)
